Only some compounds are listed: those with a hit (about 19% of all), similar ones and a draw of the others.
TDP1 inh – TDP1 (human) enzyme inhibition; 350,000 compounds, 0.28% hits; Potency, µM (titrated, usually from 130 µM), inactives show top-dose activity change, negative = inhibition, actives largely listed as inhibitors; recombinant TDP1, AlphaScreen DNA substrate cleavage; note: potency is the fitted concentration of half-maximal effect; nearly all actives have a fitted effect of over 40% in size
Target sequence (Q9NUW8 whole entry, looked up): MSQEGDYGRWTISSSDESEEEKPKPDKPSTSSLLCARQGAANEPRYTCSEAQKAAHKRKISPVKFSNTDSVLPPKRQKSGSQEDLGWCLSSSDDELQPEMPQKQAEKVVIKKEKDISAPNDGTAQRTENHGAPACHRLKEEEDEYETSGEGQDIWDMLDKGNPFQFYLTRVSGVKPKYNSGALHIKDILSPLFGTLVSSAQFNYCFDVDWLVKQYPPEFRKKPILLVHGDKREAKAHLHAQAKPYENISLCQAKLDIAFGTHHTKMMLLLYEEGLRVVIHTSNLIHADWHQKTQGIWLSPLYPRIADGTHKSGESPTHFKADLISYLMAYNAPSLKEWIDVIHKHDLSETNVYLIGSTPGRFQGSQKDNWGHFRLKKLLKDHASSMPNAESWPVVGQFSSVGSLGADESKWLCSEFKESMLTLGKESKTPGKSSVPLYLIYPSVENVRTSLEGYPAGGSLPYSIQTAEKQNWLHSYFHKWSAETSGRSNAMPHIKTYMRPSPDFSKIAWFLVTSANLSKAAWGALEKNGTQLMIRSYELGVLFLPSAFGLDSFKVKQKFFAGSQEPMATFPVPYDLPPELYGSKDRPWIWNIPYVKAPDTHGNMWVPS
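Recombinant human Tdp1 (E. coli-expressed, 1 nM final) preincubated with compounds 15 min at room temperature, then 5'-biotin/3'-phosphotyrosine-FITC DNA substrate (15 nM final) added for 5 min. AlphaScreen beads (10 ug/ml final) added 10 min; cleavage lowers signal.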
IL1B secr inh – inflammasome signaling inhibition, IL-1 beta readout | 360,000 compounds, 4.7% hits | THP-1 LPS/ATP IL-1B secretion, AlphaLISA, 16 h; active compounds read low | activity change, % at 57.5 µM; in the data active = activity change below about -50%; inconclusive = mostly about -30% to -49%
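THP-1 cells pretreated 1 hr with compounds (up to 57.5 uM final), then stimulated with LPS (250 ng/mL final) plus ATP (1.25 mM final); secreted IL-1B measured by AlphaLISA after 16 hr, decreased signal indicating inhibition.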
ELG1 repair inh – inhibitors of ELG1-dependent DNA repair in HEK293T cells. HEK293T ELG1-luciferase reporter, luminescence, 16 h; DNA damage induced by 5-fluorouridine. Potency, µM (highest dose often 46.1 µM), without a hit: at the highest dose activity change, negative = inhibition, hits mostly inhibitors. 330,000 compounds, 2.3% hits; note: potency is the fitted concentration of half-maximal effect; nearly all actives have a fitted effect of over 55% in size
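In this reporter screen, reduction of luminescence relative to DMSO vehicle indicated activity. Compounds and 5-fluorouridine were added together to 2,000 cells per well, incubated for 16 hr at 37 °C, then developed with ONE-Glo.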
TDP1 cell noCPT – qHTS for Inhibitors of human tyrosyl-DNA phosphodiesterase 1 (TDP1): qHTS in cells in absence of CPT | Potency, µM (highest dose often 46.2 µM), without a hit: at the highest dose activity change, negative = growth inhibition, actives largely listed as inhibitors | AID 686978, 2013 | DT40 Tdp1-/- hTDP1 cells, no CPT, ATP luminescence, 48 h | 420,000 compounds, 15% hits; note: potency is the fitted concentration of half-maximal effect; nearly all actives have a fitted effect of over 55% in size
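Growth of hTDP1-complemented DT40 Tdp1-knockout cells is measured by ATP luminescence after at least 48 hr compound exposure at 37 °C, with DMSO substituting for the 20 nM CPT used in the parallel screen.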
Giardia killer – kills Giardia lamblia; Giardia lamblia trophozoite viability; activity change, % at 7.66 µM, hits read low; 340,000 compounds, 0.15% hits; AID 540267; in the data active = activity change below about -80%; inconclusive = between about -30% and that limit;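 note: parasites exposed to compound for two days anaerobically before the ATP read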
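Giardia trophozoites, 100 cells per well, were exposed to compounds for 48 hrs at 37 deg C under anaerobic conditions; viability was then read as ATP content by bioluminescence after 15-30 min at room temperature.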
TDP1 cell CPT – growth inhibition of DT40 Tdp1-/-;hTDP1 cells with camptothecin (screen for TDP1 inhibitors); chicken DT40 Tdp1-/-;hTDP1 cells + 20 nM CPT, ATP luminescence, 48 h; Potency, µM (top dose mostly 46.2 µM), inactives show top-dose activity change, negative = growth inhibition, actives largely listed as inhibitors; 420,000 compounds, 12% hits; AID 686979; note: potency is the fitted concentration of half-maximal effect; nearly all actives have a fitted effect of over 55% in size
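Chicken DT40 Tdp1-/- cells complemented with human TDP1, 400 cells/well, exposed to compounds plus 20 nM camptothecin for at least 48 h at 37 C; viability read as ATP content by CellTiter-Glo luminescence.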
* = called active by the depositor; [ ] = another dose, or the depositor's remark. Unless noted, calls come from the whole dose curve; as a rule, active = well fitted curve in the direction sought with a large enough effect; inconclusive = small, poorly fitted or top-dose-only effect, or another doubt; inactive = no such curve, though single readings can be large; an effect the other way counts as inactive or inconclusive. % is set by controls: 0 for no effect and ±100 for the full control effect.

Cc1cccc(C(=O)NNC(=O)c2ccccc2O)c1 was read as IL1B secr inh 32, ELG1 repair inh inconclusive, TDP1 cell noCPT 21µM*, Giardia killer -26 and TDP1 cell CPT inconclusive.
Screening COC(=O)c1ccccc1N=Nc1c(N)n[nH]c1N returned TDP1 inh -11%, IL1B secr inh -60*, ELG1 repair inh 6%, TDP1 cell noCPT -19%, Giardia killer 1 and TDP1 cell CPT -1%.
`Cc1cc(C)[n+](C)c2ccccc12` gave TDP1 cell noCPT -10% and TDP1 cell CPT 3%.
For COc1cc(NC(=S)NCc2ccc(S(N)(=O)=O)cc2)c(OC)cc1Cl the results were TDP1 inh 1%, IL1B secr inh -11, ELG1 repair inh -7%, TDP1 cell noCPT inconclusive, Giardia killer -1 and TDP1 cell CPT -18%.
For CC(C)CC1(C)NC(=O)N(CC(=O)Nc2ccc3c(c2)CCC3)C1=O (configuration not stated) the results were TDP1 inh 0%, IL1B secr inh 0, ELG1 repair inh -10%, TDP1 cell noCPT 26µM*, Giardia killer 11 and TDP1 cell CPT inconclusive.
Screening CC1CCCN(C(=O)Cn2c(=O)n(CC3CCC(C(=O)NC(C)C)CC3)c(=O)c3sccc32)C1 (configuration not stated) returned TDP1 inh 7%, TDP1 cell noCPT -18% and TDP1 cell CPT -29%.
`C=CC[C@@H](Cc1ccc(F)cc1)C(=O)OC[C@@H]1CCCN1C(=O)[C@H](CC=C)CC(=O)NCCO` gave TDP1 inh 1%, IL1B secr inh 6, ELG1 repair inh 5%, TDP1 cell noCPT inconclusive, Giardia killer 9 and TDP1 cell CPT inconclusive.
CCc1nc2ccc(C(=O)Nc3ccc(OC)c(OC)c3)cn2c1N(C)Cc1nccs1 was read as IL1B secr inh -23, TDP1 cell noCPT inconclusive and TDP1 cell CPT 15µM*.
`CC1CCCCN1C(=O)c1cnn2c1NC(=C1CC1)C=C2C(F)F` (configuration not stated) gave TDP1 cell noCPT inconclusive and TDP1 cell CPT 10%.
For C1=CC2CC1CC2CN1CCN(Cc2ccccc2)CC1 (configuration not stated) the results were TDP1 inh inconclusive, IL1B secr inh 8, ELG1 repair inh inconclusive, TDP1 cell noCPT -26%, Giardia killer -6 and TDP1 cell CPT inconclusive.
For CC(C)N(CCO)C(=O)CCc1nnc(Cc2cccc(C(F)(F)F)c2)o1 the results were TDP1 inh 1%, IL1B secr inh -4, ELG1 repair inh -5%, TDP1 cell noCPT 4%, Giardia killer -11 and TDP1 cell CPT 2%.
For O=C(NCCNc1ccc([N+](=O)[O-])cc1C(F)(F)F)c1cccc(F)c1 the results were TDP1 inh 4%, IL1B secr inh 0, ELG1 repair inh -16%, TDP1 cell noCPT 21µM*, Giardia killer -14 and TDP1 cell CPT inconclusive.
`CCn1c(NCc2cc(OC)c(OC)c(OC)c2)nc2ccccc21` gave TDP1 inh 3%, IL1B secr inh 24, ELG1 repair inh -15%, TDP1 cell noCPT -87%, Giardia killer 2 and TDP1 cell CPT inconclusive.
For CCOc1ccc(CNC(=O)COc2cc(=O)n(C)c3ccccc23)cc1 the results were TDP1 inh 8%, TDP1 cell noCPT inconclusive and TDP1 cell CPT -4%.
For COc1cc2ncnc(Nc3cccc(Br)c3)c2cc1OC the results were TDP1 inh 14%[56.1 µM], TDP1 cell noCPT inconclusive and TDP1 cell CPT 17µM*.
`O=C(O)CCC(=O)Nc1ccc(/C=C/C(=O)C2CC2)cc1` gave TDP1 inh 6%, IL1B secr inh 18, ELG1 repair inh 2%, TDP1 cell noCPT -5%, Giardia killer 2 and TDP1 cell CPT -7%.
For Cc1cccc(NC(=O)CSc2nc(=O)n(CCN3CCOCC3)c3c2CCCC3)c1C the results were IL1B secr inh -12, ELG1 repair inh -2%, TDP1 cell noCPT -20%, Giardia killer 10 and TDP1 cell CPT -21%.
COc1ccc(NC(=O)CN(c2cc(C)cc(C)c2)S(=O)(=O)c2c(C)n[nH]c2C)cc1 was read as TDP1 inh 1%, IL1B secr inh -8, ELG1 repair inh -14%, TDP1 cell noCPT inconclusive, Giardia killer 36 and TDP1 cell CPT 29µM*.
Screening COC(=O)[C@@]1(Cc2ccc(F)cc2)[C@H]2c3cc(C(=O)N4CCCC4)n(Cc4ccc(C)c(F)c4F)c3C[C@H]2CN1C(=O)c1ccccc1 returned TDP1 inh 16%, IL1B secr inh 0, TDP1 cell noCPT 23µM* and TDP1 cell CPT inconclusive.
`COCCn1c(C)cc(C(=O)COC(=O)c2n[nH]c3ccccc23)c1C` gave TDP1 inh 1%, IL1B secr inh -4, ELG1 repair inh inconclusive, TDP1 cell noCPT 23µM*, Giardia killer inconclusive and TDP1 cell CPT -29%.
For CCn1c(SCC(=O)N=Nc2c(O)[nH]c3ccccc23)nc2ccccc21 the results were TDP1 inh 8%, IL1B secr inh 1, ELG1 repair inh -29%, TDP1 cell noCPT 16µM*, Giardia killer 13 and TDP1 cell CPT 16µM*.
COc1ccc(Cn2c(=O)c3cccnc3n(CC(=O)Nc3ccc(C)c(F)c3)c2=O)cc1 was read as TDP1 inh -1%, TDP1 cell noCPT inconclusive and TDP1 cell CPT -17%.
Screening Oc1[nH]c2ccccc2c1N=NC(=S)N1CCOCC1 returned TDP1 inh 8%, IL1B secr inh 130, ELG1 repair inh inconclusive, TDP1 cell noCPT 1.5µM*, Giardia killer -3 and TDP1 cell CPT 1.6µM*.
CCOc1cc(/C=C/c2ccc3cccc([N+](=O)[O-])c3n2)ccc1O was read as TDP1 inh 4%, IL1B secr inh -30, ELG1 repair inh -23%, TDP1 cell noCPT 18µM*, Giardia killer -23 and TDP1 cell CPT inconclusive.

High-throughput results from PubChem BioAssay.
